Structures can show the parent of a compound that is named as a salt. About 2,000 (36%) of roughly 5,500 compounds were called active. Not shown: some 18% with an inconclusive outcome. Cut-off read from the data, not from the text of the source: active = normalized growth mostly below about 0.91 (no sharp cut-off); inconclusive = no clear call, values can overlap the other calls; inactive = mostly above about 0.92. The list shows a part of the results. Where a SMILES comes first, the peptide text is derived from it. The star is where a group is joined. Tfa = O=C(C(F)(F)F)*
Assay: chemical genetic growth profiling, strain panel (AID 1159580);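 note: tested at 20 µM; growth read once vehicle control cultures reached saturation at 30 °C; 1 = growth at the plate median or of vehicle wells; lower values mean less growth of the strain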
Settings: S. cerevisiae deletion strains, growth OD
[1] = locus YAL021C, strain ccr4, hits give low values
[2] = locus YAL026C, strain drs2, hits give low values
[3] = locus YAL030W, strain snc1, hits give low values
[4] = locus YBL061C, strain skt5, hits give low values
[5] = locus YBR009C, strain hhf1, hits give low values
[6] = locus YBR023C, strain chs3, hits give low values
[7] = locus YBR171W, strain sec66, hits give low values
[8] = locus YBR231C, strain swc5, hits give low values
[9] = locus YBR279W, strain paf1, hits give low values
[10] = locus YCL011C, strain gbp2, hits give low values
[11] = locus YCL016C, strain dcc1, hits give low values
[12] = locus YCL069W, strain vba3, hits give low values
[13] = locus YCR088W, strain abp1, hits give low values
[14] = locus YDL005C, strain med2, hits give low values
[15] = locus YDL040C, strain nat1, hits give low values
[16] = locus YDR001C, strain nth1, hits give low values
[17] = locus YDR069C, strain doa4, hits give low values
[18] = locus YDR137W, strain rgp1, hits give low values
[19] = locus YDR159W, strain sac3, hits give low values
[20] = locus YDR297W, strain sur2, hits give low values
[21] = locus YDR334W, strain swr1, hits give low values
[22] = locus YDR335W, strain msn5, hits give low values
[23] = locus YDR392W, strain spt3, hits give low values
[24] = locus YEL003W, strain gim4, hits give low values
[25] = locus YEL037C, strain rad23, hits give low values
[26] = locus YEL061C, strain CIN8 (second series), hits give low values
[27] = locus YER015W, strain faa2, hits give low values
[28] = locus YER016W, strain bim1, hits give low values
[29] = locus YER111C, strain swi4, hits give low values
[30] = locus YER155C, strain BEM2 (second series), hits give low values
[31] = locus YFR010W, strain ubp6, hits give low values
[32] = locus YGL167C, strain pmr1, hits give low values
[33] = locus YGL173C, strain kem1, hits give low values
[34] = locus YGL227W, strain vid30, hits give low values
[35] = locus YGL240W, strain doc1, hits give low values
[36] = locus YGL253W, strain hxk2, hits give low values
[37] = locus YHR013C, strain ard1, hits give low values
[38] = locus YHR027C, strain rpn1, hits give low values
[39] = locus YHR142W, strain chs7, hits give low values
[40] = locus YJL092W, strain hpr5, hits give low values
[41] = locus YJL095W, strain BCK1 (second series), hits give low values
[42] = locus YJL115W, strain asf1, hits give low values
[43] = locus YJL129C, strain trk1, hits give low values
[44] = locus YJL154C, strain vps35, hits give low values
[45] = locus YJL164C, strain tpk1, hits give low values
[46] = locus YJL166W, strain qcr8, hits give low values
[47] = locus YKL160W, strain elf1, hits give low values
[48] = locus YKR026C, strain gcn3, hits give low values
[49] = locus YKR091W, strain srl3, hits give low values
[50] = locus YLL001W, strain dnm1, hits give low values
[51] = locus YLL026W, hits give low values
[52] = locus YLL041C, strain sdh2, hits give low values
[53] = locus YLR027C, strain aat2, hits give low values
[54] = locus YLR221C, strain rsa3, hits give low values
[55] = locus YLR258W, strain gsy2, hits give low values
[56] = locus YLR262C, strain YPT6 (second series), hits give low values
[57] = locus YLR320W, strain mms22, hits give low values
[58] = locus YLR342W, strain FKS1, hits give low values
[59] = locus YLR357W, strain rsc2, hits give low values
[60] = locus YLR370C, strain arc18, hits give low values
[61] = locus YLR384C, strain iki3, hits give low values
[62] = locus YML120C, strain ndi1, hits give low values
[63] = locus YMR058W, strain fet3, hits give low values
[64] = locus YMR125W, strain sto1, hits give low values
[65] = locus YMR129W, hits give low values
[66] = locus YMR205C, strain PFK2, hits give low values
[67] = locus YMR231W, strain pep5, hits give low values
[68] = locus YNL071W, strain lat1, hits give low values
[69] = locus YNL209W, strain ssb2, hits give low values
[70] = locus YNL248C, strain rpa49, hits give low values
[71] = locus YNL322C, strain KRE1 (second series), hits give low values
[72] = locus YNR049C, strain mso1, hits give low values
[73] = locus YOR001W, strain rrp6, hits give low values
[74] = locus YOR070C, strain gyp1, hits give low values
[75] = locus YOR080W, strain dia2, hits give low values
[76] = locus YOR083W, strain WHI5, hits give low values
[77] = locus YOR106W, strain vam3, hits give low values
[78] = locus YOR265W, strain rbl2, hits give low values
[79] = locus YOR270C, strain vph1, hits give low values
[80] = locus YOR290C, strain snf2, hits give low values
[81] = locus YPL051W, strain arl3, hits give low values
[82] = locus YPL078C, strain atp4, hits give low values
[83] = locus YPL106C, strain sse1, hits give low values
[84] = locus YPL240C, strain hsp82, hits give low values

Measured: normalized growth

O=C1C=C2C=C[C@@H]3C[C@@]2(O1)[C@H]1CCCCN31
inactive: [1] 1.02 | [2] 1.01 | [3] 0.993 | [4] 1.01 | [5] 0.938 | [6] 1.01 | [7] 0.99 | [8] 0.977 | [9] 1.01 | [10] 1.01 | [11] 1.04 | [12] 0.974 | [13] 0.985 | [14] 0.998 | [15] 0.997 | [16] 0.992 | [17] 0.996 | [18] 0.965 | [19] 0.93 | locus YDR195W, strain ref2 0.973 | [20] 0.994 | [21] 0.956 | [22] 1.01 | [23] 0.973 | [24] 0.95 | [25] 0.982 | [26] 0.976 | [27] 1.01 | [28] 1.03 | [29] 1 | [30] 0.986 | [31] 0.96 | [32] 0.978 | [33] 0.977 | [34] 0.985 | [35] 0.989 | [36] 1.01 | [37] 1.01 | [38] 0.979 | locus YHR030C, strain SLT2, hits give low values 1.06 | locus YHR079C, strain IRE1, hits give low values 1.05 | [39] 1.01 | [40] 0.993 | [41] 1 | locus YJL095W, strain BCK1, hits give low values 1 | [42] 0.993 | [43] 1.01 | [44] 0.986 | [45] 0.969 | [46] 0.961 | locus YJL187C, strain SWE1, hits give low values 0.984 | locus YJR066W, strain TOR1, hits give low values 1 | [47] 1.05 | [48] 0.976 | [49] 0.992 | [50] 0.974 | [51] 0.996 | [52] 1 | [53] 1 | locus YLR113W, strain HOG1, hits give low values 1.03 | [54] 0.966 | [55] 1.01 | [56] 0.927 | [57] 0.926 | [58] 1 | [59] 0.986 | [60] 1.01 | [61] 0.991 | [62] 0.956 | [63] 0.981 | [64] 1 | [65] 0.986 | [66] 0.997 | [67] 0.994 | [68] 0.98 | locus YNL183C, strain NPR1, hits give low values 0.973 | [69] 1 | [70] 1.04 | [71] 1 | [72] 1.01 | [73] 0.94 | [74] 0.991 | [75] 0.994 | [76] 0.982 | [77] 1.01 | locus YOR231W, strain MKK1, hits give low values 1.02 | [78] 0.989 | [79] 1 | [80] 1.05 | [81] 1.05 | [82] 1.04 | [83] 1.02 | [84] 0.994 | locus YPL256C, strain CLN2, hits give low values 1.03

CC(C)C(NC(=O)C(Cc1ccc(O)cc1)NC(=O)C(NC(=O)C(F)(F)F)C(C)C)C(=O)O (stereo not drawn) (Tfa-Val-Tyr-Val-OH; configuration not given here)
inactive: [1] 0.997 | [2] 1 | [3] 0.985 | [4] 0.984 | [5] 1.02 | [6] 0.983 | [7] 0.976 | [8] 1 | [9] 0.996 | [10] 1 | [11] 0.98 | [12] 1 | [13] 0.988 | [14] 0.998 | [15] 0.976 | [16] 0.997 | [17] 0.984 | [18] 0.968 | [19] 0.979 | locus YDR195W, strain ref2 0.995 | [20] 0.985 | [21] 1.01 | [22] 0.994 | [23] 0.935 | [24] 0.996 | [25] 0.99 | [26] 1.01 | [27] 0.999 | [28] 0.976 | [29] 0.972 | [30] 0.983 | [31] 0.997 | [32] 0.985 | [33] 0.991 | [34] 0.988 | [35] 0.998 | [36] 0.982 | [37] 0.94 | [38] 0.988 | [39] 0.995 | [40] 0.995 | [41] 0.975 | [42] 0.986 | [43] 0.995 | [44] 0.98 | [45] 0.989 | [46] 1.02 | [47] 1 | [48] 0.989 | [49] 0.983 | [50] 1 | [51] 1 | [52] 1 | [53] 0.991 | [54] 1 | [55] 0.995 | [56] 0.969 | [57] 0.993 | [58] 0.996 | [59] 0.951 | [60] 0.992 | [61] 1 | [62] 0.98 | [63] 0.982 | [64] 0.978 | [65] 0.998 | [66] 0.998 | [67] 0.997 | [68] 0.987 | [69] 1 | [70] 0.963 | [71] 0.971 | [72] 1 | [73] 1 | [74] 0.995 | [75] 0.984 | [76] 0.94 | [77] 1 | [78] 0.998 | [79] 0.963 | [80] 0.985 | [81] 0.986 | [82] 0.987 | [83] 0.954 | [84] 0.981
